This is a sample that favours compounds with a hit; in the whole collection about 9.8% have one here.
ALDH1A1 block: ALDH1A1 (human) enzyme inhibition | Potency, µM (highest dose often 75.3 µM), for inactives: at the top dose activity, negative = inhibition, most hits filed as inhibitors | hit rate 7.3% among 220,000 | Purified ALDH1A1, NADH fluorescence, propionaldehyde substrate; active = well fitted inhibition curve with a large enough effect, not every such curve was filed as active; inconclusive = small, poorly fitted or top-dose-only effect, or another doubt; inactive = no such curve, though single readings can be large or run the other way;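 note: potency is the fitted concentration of half-maximal effect; plate controls were no enzyme wells and a reference inhibitor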
Target sequence (P00352 whole entry, looked up): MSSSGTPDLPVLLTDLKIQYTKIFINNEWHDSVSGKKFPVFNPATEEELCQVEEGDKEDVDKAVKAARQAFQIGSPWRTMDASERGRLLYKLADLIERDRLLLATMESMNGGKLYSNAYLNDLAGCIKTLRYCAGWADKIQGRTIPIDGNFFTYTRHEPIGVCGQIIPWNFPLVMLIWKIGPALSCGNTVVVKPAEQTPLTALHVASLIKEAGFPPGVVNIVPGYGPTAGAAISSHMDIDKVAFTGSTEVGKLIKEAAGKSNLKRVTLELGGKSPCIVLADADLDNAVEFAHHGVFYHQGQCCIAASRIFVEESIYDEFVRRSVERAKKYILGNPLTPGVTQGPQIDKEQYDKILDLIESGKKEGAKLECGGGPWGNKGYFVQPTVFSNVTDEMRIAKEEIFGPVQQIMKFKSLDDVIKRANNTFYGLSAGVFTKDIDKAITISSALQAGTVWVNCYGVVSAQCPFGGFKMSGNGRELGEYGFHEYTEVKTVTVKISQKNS
HttQ103 aggreg: inhibitors of mutant huntingtin aggregate formation in PC12 cells; PC12 HttQ103-GFP aggregates, Acumen cytometry, 40 h; Potency, µM (titrated, usually from 46.1 µM), without a hit: top-dose activity change, negative = inhibition, actives largely listed as inhibitors; hit rate 1.1% among 220,000; note: potency is the fitted concentration of half-maximal effect; % is set by controls: 0 for no effect and ±100 for the full control effect; nearly all actives have a fitted effect of over 60% in size
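Inducible Q103 Huntingtin exon 1–GFP PC12 line, 1500 cells/well in phenol red free DMEM with 5% equine and 5% calf serum. Tebufenozide 100 nM induced expression; compounds titrated; aggregates quantified by cytometry.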
KDM4E inh: blocks human JMJD2E demethylase activity. Potency, µM (titrated, usually from 57.1 µM), for inactives: at the highest dose activity change, negative = inhibition, hits mostly inhibitors. hit rate 1.6% among 230,000. B2RXH2. AID 2147. JMJD2E catalytic domain, FDH-coupled NADH fluorescence (FDH is formaldehyde dehydrogenase);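 note: potency is the fitted concentration of half-maximal effect; 0% = wells with enzyme and -100% = buffer wells without enzyme; nearly all actives have a fitted effect of over 50% in size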
HPGD inh: HPGD (human) dehydrogenase inhibition; P15428; purified HPGD, NADH fluorescence kinetic, PGE2 substrate; Potency, µM, for inactives: at the highest dose activity change, negative = inhibition, actives largely listed as inhibitors; hit rate 4.3% among 150,000; AID 894; active = well fitted inhibition curve with a large enough effect, not every such curve was filed as active; inconclusive = small, poorly fitted or top-dose-only effect, or another doubt; inactive = no such curve, though single readings can be large or run the other way; note: potency is the fitted concentration of half-maximal effect; % is set by controls: 0 for no effect and ±100 for the full control effect
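NADH formation kinetics: reaction with 30 uM PGE2 and 1 mM NAD+ (final), 20 nM enzyme, Tris-HCl pH 8 with Tween 20, after 15 min compound preincubation at room temperature. Fluorescence change, last versus first of five reads.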
CBFb-RUNX1 inh: inhibitors of human CBF-beta and RUNX1 interaction. Q01196+Q13951. AlphaScreen CBFb-His/RUNX1-biotin binding, biochemical. Potency, µM (series often up to 59.8 µM), inactives show at the highest dose activity, negative = inhibition, most hits filed as inhibitors. 230,000 tested, under 10 active. AID 1477; note: % of control where 0% means no effect
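CBFb-His/RUNX1-biotin, 30 nM each, preincubated 20 min RT; compound 15 min RT; Ni + streptavidin beads 50 ng each, 90 min RT; AlphaScreen read.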
HTT ATP protect: cytoprotection in Huntington HTT-Q103 PC12 cell model; hit rate 0.14% among 230,000; AID 1471; Potency, µM (series often up to 56.4 µM), without a hit: cytoprotection (ATP increase), most hits filed as activators; PC12 HTT-Q103 induced, cytoprotection, ATP luminescence, 40 h; note: potency is the fitted concentration of half-maximal effect; % of control where 0% means no effect; nearly all actives have a fitted effect of over 45% in size
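Cells were plated at 1500 per well in phenol red-free DMEM with 5% equine and 5% calf serum. Tebufenozide (100 nM final) and compounds were added, then ATPlite reagent, and luminescence was read.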
The depositor's hits bear a star; ? = inconclusive; . = no result given; [ ] = remark or other dose. Unless noted, calls come from the whole dose curve; as a rule, active = well fitted curve in the direction sought with a large enough effect; inconclusive = small, poorly fitted or top-dose-only effect, or another doubt; inactive = no such curve, though single readings can be large; an effect the other way counts as inactive or inconclusive.

SMILES	ALDH1A1 block	HttQ103 aggreg	KDM4E inh	HPGD inh	CBFb-RUNX1 inh	HTT ATP protect
O=C(COc1ccc(Br)cc1Cl)NC(=O)Nc1ccc2c(c1)OCCO2	13.3%	33.4%	-0.7%	.	11.3%	.
COc1cc(C2C(C(=O)/C=C/c3ccccc3)=C(O)C(=O)N2c2ccccn2)ccc1O (stereo not given)	2.6%	25.8%	-8.3%	.	-1.8%	27.9%
Nc1n[nH]c(=S)n1/N=C1/C(=O)Nc2ccccc21	7.94µM*	19.4%	7.08µM*	.	-2.0%	.
CC1=CC(C)(C)N2C(=O)C(=O)c3cc(OC(=O)c4ccco4)cc1c32	0.631µM*	.	-7.6%	.	-2.1%	.
CC(=O)NCCNc1ncnc2ccc(-c3ccccc3C(F)(F)F)cc12	-7.6%	.	.	.	.	-30.9%
Cc1ccc(CN2C(=O)N/C(=C\c3ccc(N4CCOCC4)cc3)C2=O)cc1	-2.7%	-12.5%	?	-8.4%	-11.7%	-0.8%[10 µM]
CC(C)C(=O)N(Cc1ccc(F)cc1)Cc1nc2ccccc2c(=O)[nH]1	0.5%	19.7%[9.22 µM]	16.0%	.	8.0%	39.9%[10 µM]
CCOC(=O)NC(=O)/C(C=Nc1ccc(Cl)cc1)=C(\C)O	6.5%	21.5%	3.5%	.	-4.7%	-24.6%
Cc1cc(C)nc(N2N=C(C(C)(C)C)CC2=O)n1	6.31µM*	-26.1%	2.2%	-4.0%	1.1%	-1.6%
CC(C)(C)NC(=O)NC(=O)COC(=O)c1cccc(OC(F)F)c1	7.6%	0.3%	?	.	-3.4%	-40.2%
Cc1cccc(CC(=O)Nc2cc(C)c3c(=O)oc4ccccc4c3n2)c1	-5.7%	-15.9%	-17.4%	-20.6%	6.8%	-14.5%[10 µM]
CCN1CCc2c(sc(NC(=O)c3ccc(S(=O)(=O)N4CCOCC4)cc3)c2C(N)=O)C1	39.8µM*	-4.5%	-2.6%	-13.8%	11.4%	14.2%
CCCCNN	3.3%[13.5 µM]	.	.	1.6%	.	0.6%[10 µM]
Cc1ccc(OCC(=O)N/N=C\c2cn(Cc3ccccc3)c3ccccc23)cc1C	12.6µM*	-23.3%	0.3%	?	-10.1%	18.9%[10 µM]
O=C(CSc1nnc(-c2ccccc2Cl)o1)N1CCCCC1	?	4.8%	-8.4%	25.1µM*	11.0%	-3.9%[10 µM]
CCn1ccnc1CN(C)Cc1cn[nH]c1-c1ccc(F)cc1F	2.1%	-18.9%[9.22 µM]	-12.8%	.	-10.2%	8.6%[10 µM]
O=C(Oc1ccccc1)N1CCC2(CC1)CCN(c1ncccn1)CC2	?	.	.	-16.5%	.	7.7%
Cc1ccc(Cl)c2c1NC(=O)C2(O)CC(=O)c1ccc(F)cc1 (stereo not given)	5.2%	-7.5%	5.0%	-3.6%	4.2%	4.9%
COc1ccc(CSc2nnc(C)n2N)cc1[N+](=O)[O-]	12.6µM*	-3.2%[9.22 µM]	-3.3%	.	0.8%	12.0%[10 µM]
CN1[C@H](Cc2ccccc2)C=C[C@]1(C)C(=O)NCC1CC1	28.2µM*	.	?	-18.6%	-3.5%	18.8%
O=C(Nc1nnc(CCN2CCCCC2)s1)c1ccc(Cl)cc1Cl	.	-8.9%[9.22 µM]	11.1%	.	6.0%	5.9%[10 µM]
CCN(CC)c1ccc(N=Cc2ccccc2[N+](=O)[O-])cc1	2µM*	-15.5%	5.01µM*	-11.7%	-27.5%	.
CCN(CC)c1ccc(NC(=O)Nc2ccccc2C(F)(F)F)cc1	3.98µM*	11.8%	?	-8.1%	-4.1%	-23.7%
Cc1ccc(NC(=O)COC(=O)c2cccc(N3C(=O)c4ccccc4C3=O)c2)cc1	.	1.8%[9.22 µM]	4.7%	.	11.6%	26.7%[10 µM]
O=C1/C(=C/c2ccc(O)c(O)c2)Oc2cc(O)ccc21	.	26.1%[9.22 µM]	15.8µM*	.	-11.6%	11.4%[10 µM]
C=CCOC(=O)c1[nH]c2c(c1C)C(=O)CC(c1cc(OC)c(OC)c(OC)c1)C2 (stereo not given)	?	-14.6%	-0.8%	-2.4%	1.1%	6.5%[10 µM]
CN(C)C(CNC(=O)CNC(=O)c1ccc(Br)cc1)c1ccccc1 (stereo not given)	0.4%	-1.0%	3.0%	.	19.0%	-14.2%

Compound activity from PubChem.
